PubChem BioAssay (EPA / NIEHS)
Results filed as inconclusive are left out. Activity calls are given as the source filed them. The calls were made as follows, unless noted: active = hit-call score of the fitted dose curve at least 0.9, where 1 is the maximum; inactive = score below 0.9.

Assays:
[1] = molecular target: Oxysterols receptor LXR-alpha (Homo sapiens) (UniProt Q13133); experiment: ATG_LXRa_TRANS: Attagene TRANS-FACTORIAL HepG2 Assay for human Liver X Receptor alpha (LXRa) (AID 2282980; active = hit-call score of the fitted dose curve at least 0.9, where 1 is the maximum); conditions: HepG2 Attagene TRANS reporter, LXRa transactivation
Chain of Oxysterols receptor LXR-alpha (Homo sapiens) (Q13133 whole entry, looked up, the tested form may be a part): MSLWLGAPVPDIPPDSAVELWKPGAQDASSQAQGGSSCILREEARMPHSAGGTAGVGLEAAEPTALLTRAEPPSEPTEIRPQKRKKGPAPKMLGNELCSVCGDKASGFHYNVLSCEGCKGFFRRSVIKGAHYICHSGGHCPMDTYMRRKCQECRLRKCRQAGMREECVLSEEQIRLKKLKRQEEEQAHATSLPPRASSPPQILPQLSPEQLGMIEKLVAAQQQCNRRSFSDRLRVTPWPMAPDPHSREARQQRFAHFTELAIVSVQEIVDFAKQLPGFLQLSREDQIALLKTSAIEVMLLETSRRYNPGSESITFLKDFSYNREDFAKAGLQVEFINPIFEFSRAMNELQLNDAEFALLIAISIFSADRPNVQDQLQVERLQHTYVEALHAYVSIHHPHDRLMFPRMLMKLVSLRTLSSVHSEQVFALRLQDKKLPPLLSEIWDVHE
Outline: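 Chemical-induced reporter mRNA measured by RT-PCR with fluorescent labelling and capillary electrophoresis after 24 h dosing of transiently transfected HepG2 cells expressing exogenous NR-Gal4 chimeras; increases scored against DMSO baseline.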

[2] = molecular target: Oxysterols receptor LXR-beta (Homo sapiens) (UniProt P55055); experiment: ATG_LXRb_TRANS: Attagene TRANS-FACTORIAL HepG2 Assay for human Liver X Receptor beta (LXRb) (AID 2282981; active = hit-call score of the fitted dose curve at least 0.9, where 1 is the maximum); conditions: HepG2 Attagene TRANS GAL4-LXRb reporter, mRNA
Chain of Oxysterols receptor LXR-beta (Homo sapiens) (P55055 whole entry, looked up, the tested form may be a part): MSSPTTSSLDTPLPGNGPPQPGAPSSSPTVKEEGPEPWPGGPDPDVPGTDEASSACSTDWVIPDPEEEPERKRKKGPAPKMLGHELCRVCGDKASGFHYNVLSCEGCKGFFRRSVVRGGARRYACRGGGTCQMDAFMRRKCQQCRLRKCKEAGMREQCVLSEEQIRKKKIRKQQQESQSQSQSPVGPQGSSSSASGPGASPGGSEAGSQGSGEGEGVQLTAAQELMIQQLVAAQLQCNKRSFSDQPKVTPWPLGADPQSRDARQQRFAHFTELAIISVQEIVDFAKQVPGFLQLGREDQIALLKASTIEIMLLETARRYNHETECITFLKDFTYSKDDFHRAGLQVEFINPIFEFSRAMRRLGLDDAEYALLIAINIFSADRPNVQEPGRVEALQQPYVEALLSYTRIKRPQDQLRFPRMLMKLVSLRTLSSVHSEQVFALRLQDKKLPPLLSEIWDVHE
Outline: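 In this TRANS format, exogenous chimeric NR-Gal4 protein activity, not endogenous factors, drives reporter expression in transfected human HepG2 cells. Exposure lasted 24 h; reporter mRNA was read by fluorescent capillary electrophoresis.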

[3] = ATG_M_06_TRANS: Attagene TRANS-FACTORIAL HepG2 Assay for M06 Transcription Factor (Internal Marker) (AID 2282983; active = hit-call score of the fitted dose curve at least 0.9, where 1 is the maximum); conditions: HepG2 Attagene TRANS M06 internal marker reporter
Outline: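 Cells: HepG2, transient multi-reporter transfection. Exposure: 24 h. Detection: RT-PCR, 6-FAM labelling, HpaI digestion (2 h, 37 °C), capillary electrophoresis. Baseline: DMSO.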

[4] = ATG_M_32_TRANS: Attagene TRANS-FACTORIAL HepG2 Assay for M32 Transcription Factor (Internal Marker) (AID 2282984; active = hit-call score of the fitted dose curve at least 0.9, where 1 is the maximum;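 also: transcript level of a background control reporter unit measured by RT-PCR and capillary electrophoresis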); conditions: HepG2 Attagene TRANS M32 internal marker reporter
Outline: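 Human hepatoma HepG2, transient MRTU transfection, 24 h treatment. RNA → RT-PCR → fluorescent primer extension → HpaI digest (2 h, 37 C) → CE. Positive-direction fit vs DMSO.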

[5] = molecular target: Nuclear receptor subfamily 4 group A member 2 (Homo sapiens) (UniProt P43354); experiment: ATG_NURR1_TRANS: Attagene TRANS-FACTORIAL HepG2 Assay for human Nuclear Receptor Related Protein 1 (NURR1) (AID 2282985; active = hit-call score of the fitted dose curve at least 0.9, where 1 is the maximum); conditions: HepG2 Attagene TRANS reporter, mRNA readout
Chain of Nuclear receptor subfamily 4 group A member 2 (Homo sapiens) (P43354 whole entry, looked up): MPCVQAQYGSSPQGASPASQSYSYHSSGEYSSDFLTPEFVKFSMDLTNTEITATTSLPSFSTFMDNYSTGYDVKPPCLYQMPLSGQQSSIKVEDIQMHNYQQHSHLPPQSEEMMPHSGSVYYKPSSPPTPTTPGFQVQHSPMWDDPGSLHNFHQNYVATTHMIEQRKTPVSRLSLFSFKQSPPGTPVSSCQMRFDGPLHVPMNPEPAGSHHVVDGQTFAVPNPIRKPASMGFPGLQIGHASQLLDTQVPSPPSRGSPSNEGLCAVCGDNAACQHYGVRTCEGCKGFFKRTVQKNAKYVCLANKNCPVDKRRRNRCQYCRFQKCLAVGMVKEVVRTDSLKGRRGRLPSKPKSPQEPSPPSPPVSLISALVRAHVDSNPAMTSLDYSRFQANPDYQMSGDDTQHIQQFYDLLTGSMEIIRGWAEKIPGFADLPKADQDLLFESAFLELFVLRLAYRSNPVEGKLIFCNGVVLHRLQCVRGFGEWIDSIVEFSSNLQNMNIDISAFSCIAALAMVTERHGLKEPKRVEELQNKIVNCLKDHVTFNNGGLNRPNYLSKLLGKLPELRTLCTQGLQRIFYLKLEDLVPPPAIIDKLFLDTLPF
Outline: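 After 24 h chemical dosing, total RNA from transiently transfected HepG2 cells was reverse-transcribed and reporter cDNA PCR-amplified, FAM-labelled and analysed by capillary electrophoresis. Activity fitted in positive direction, DMSO as negative control.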

[6] = molecular target: Transcriptional activator Myb (Homo sapiens) (UniProt P10242); experiment: ATG_Myb_CIS: Attagene CIS-FACTORIAL HepG2 Assay for human Myeloblastosis (Myb) Proto-Oncogene Transcription Factor (AID 2282986); conditions: HepG2 Attagene CIS-FACTORIAL Myb reporter transcription; actives raise or lower the signal
Chain of Transcriptional activator Myb (Homo sapiens) (P10242 whole entry, looked up): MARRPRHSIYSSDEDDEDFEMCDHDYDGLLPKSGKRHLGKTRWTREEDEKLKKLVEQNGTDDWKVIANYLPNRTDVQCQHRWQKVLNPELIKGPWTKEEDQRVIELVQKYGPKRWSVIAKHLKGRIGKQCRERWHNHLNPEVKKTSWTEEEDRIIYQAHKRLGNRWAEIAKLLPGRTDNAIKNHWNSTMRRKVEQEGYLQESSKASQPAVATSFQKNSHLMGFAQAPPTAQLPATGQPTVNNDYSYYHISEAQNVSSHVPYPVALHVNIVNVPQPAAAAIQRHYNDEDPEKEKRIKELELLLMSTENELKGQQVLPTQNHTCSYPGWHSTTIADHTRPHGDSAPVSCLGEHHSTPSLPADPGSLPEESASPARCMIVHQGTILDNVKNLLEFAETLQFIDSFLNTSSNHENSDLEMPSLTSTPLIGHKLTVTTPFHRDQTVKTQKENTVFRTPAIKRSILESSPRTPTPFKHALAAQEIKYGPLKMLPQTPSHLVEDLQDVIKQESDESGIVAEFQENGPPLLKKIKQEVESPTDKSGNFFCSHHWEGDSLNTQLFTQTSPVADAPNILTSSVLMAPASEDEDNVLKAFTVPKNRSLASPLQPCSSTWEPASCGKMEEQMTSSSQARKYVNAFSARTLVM
Outline: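 Transiently transfected HepG2 cells, treated 24 h. Reporter mRNA quantified by RT-PCR/capillary electrophoresis; bidirectional fit relative to DMSO.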

[7] = molecular target: Nuclear respiratory factor 1 (Homo sapiens) (UniProt Q16656); experiment: ATG_NRF1_CIS: Attagene CIS-FACTORIAL HepG2 Assay for human Nuclear Respiratory Factor 1 (NRF1) Orphan Gene (AID 2282987); conditions: HepG2 NRF1 cis-element reporter, Attagene multiplex; actives raise or lower the signal
Chain of Nuclear respiratory factor 1 (Homo sapiens) (Q16656 whole entry, looked up, the tested form may be a part): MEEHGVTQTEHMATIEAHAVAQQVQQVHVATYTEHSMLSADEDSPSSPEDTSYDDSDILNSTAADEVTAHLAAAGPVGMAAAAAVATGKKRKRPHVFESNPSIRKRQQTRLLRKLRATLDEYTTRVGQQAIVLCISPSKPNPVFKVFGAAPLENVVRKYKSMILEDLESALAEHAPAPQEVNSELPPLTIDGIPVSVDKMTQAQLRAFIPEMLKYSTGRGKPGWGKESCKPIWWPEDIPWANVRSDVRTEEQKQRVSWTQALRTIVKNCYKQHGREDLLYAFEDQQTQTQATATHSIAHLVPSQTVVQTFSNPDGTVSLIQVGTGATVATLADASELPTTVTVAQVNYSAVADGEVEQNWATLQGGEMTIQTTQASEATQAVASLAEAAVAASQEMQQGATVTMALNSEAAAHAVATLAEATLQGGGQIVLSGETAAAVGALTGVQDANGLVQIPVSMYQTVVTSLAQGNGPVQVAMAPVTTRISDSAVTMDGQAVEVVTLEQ
Outline: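 Cells (HepG2, transient MRTU transfection) are exposed to compound for 24 h, then RNA isolated and reporter mRNA amplified and fluorescently labelled. Fragments are separated by capillary electrophoresis; signal change is fitted bidirectionally relative to DMSO.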

[8] = ATG_NFI_CIS: Attagene CIS-FACTORIAL HepG2 Assay for human Nuclear Factor I (NFI) (AID 2282989); conditions: HepG2 cis-regulatory reporter, NFI response element transcription; actives raise or lower the signal
Outline: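 Read-out: reporter mRNA via RT-PCR plus capillary electrophoresis with fluorescence detection. Transiently transfected HepG2 (endogenous TF activity on cis promoters), 24 h compound exposure; gain or loss of signal fitted against DMSO.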

[9] = molecular target: Myc proto-oncogene protein (Homo sapiens) (UniProt P01106); experiment: ATG_Myc_CIS: Attagene CIS-FACTORIAL HepG2 Assay for human Myelocytomatosis (Myc) Proto-Oncogene Transcription Factor (AID 2282990); conditions: HepG2, Attagene cis-reporter transcription factor activity; actives raise or lower the signal
Chain of Myc proto-oncogene protein (Homo sapiens) (P01106 whole entry, looked up): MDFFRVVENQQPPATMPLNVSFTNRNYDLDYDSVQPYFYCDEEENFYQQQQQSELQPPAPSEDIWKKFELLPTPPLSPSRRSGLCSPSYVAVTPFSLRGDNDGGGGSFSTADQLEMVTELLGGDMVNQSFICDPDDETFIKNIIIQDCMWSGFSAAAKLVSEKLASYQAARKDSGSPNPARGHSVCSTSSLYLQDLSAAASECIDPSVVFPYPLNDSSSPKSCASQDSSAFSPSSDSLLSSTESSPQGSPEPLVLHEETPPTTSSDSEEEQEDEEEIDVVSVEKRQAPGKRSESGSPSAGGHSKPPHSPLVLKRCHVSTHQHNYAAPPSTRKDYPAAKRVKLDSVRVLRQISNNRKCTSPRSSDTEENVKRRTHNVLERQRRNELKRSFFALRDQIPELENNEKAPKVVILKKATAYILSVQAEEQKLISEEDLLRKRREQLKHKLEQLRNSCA
Outline: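 DMSO-normalised, bidirectionally fitted reporter mRNA signal. HepG2 cells transfected with cis reporter constructs, treated 24 h; transcripts detected by RT-PCR, 6-FAM primer extension and CE.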

[10] = ATG_NF_kB_CIS: Attagene CIS-FACTORIAL HepG2 Assay for human Nuclear Factor Kappa B (NF-kB) (AID 2282991); conditions: HepG2 Attagene cis-factorial NF-kB reporter mRNA; actives raise or lower the signal
Outline: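 Measures mRNA induction of an NF-kB-responsive cis-element reporter in HepG2 cells transfected with multiple reporter units, sampled 24 h post-dosing; quantified by fluorescence after RT-PCR and capillary electrophoresis, fitted for activation or inhibition against DMSO.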

[11] = ATG_NRF2_ARE_CIS: Attagene CIS-FACTORIAL HepG2 Assay for human Nuclear Factor Erythroid 2 Related Factor 2 (NFR2) response to Antioxidant Response Elements (ARE) (AID 2282992); conditions: HepG2 Attagene ARE/NRF2 reporter, transcription factor activity; actives raise or lower the signal;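 as to AC50: reporter mRNA level measured by RT-PCR and capillary electrophoresis fluorescence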
Outline: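 Transient MRTU transfection of HepG2; 24 h compound exposure; TriZol RNA, RT with oligo(dT), PCR, 6-FAM primer extension, HpaI cut, CE. Bidirectional fit vs DMSO.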

[12] = ATG_Oct_MLP_CIS: Attagene CIS-FACTORIAL HepG2 Assay for human Octamer-Binding Transcription Factor (Oct) (AID 2282993); conditions: HepG2 Attagene cis-factorial Oct reporter, mRNA; actives raise or lower the signal
Outline: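 Read-out: reporter mRNA via RT-PCR plus capillary electrophoresis of 6-FAM-labelled fragments. Transiently transfected HepG2, 24 h exposure, endogenous TF activity on cis elements. Gain or loss of signal fitted relative to DMSO.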

[13] = molecular target: Cellular tumor antigen p53 (Homo sapiens) (UniProt P04637); experiment: ATG_p53_CIS: Attagene CIS-FACTORIAL HepG2 Assay for human p53 Transcription Factor (AID 2282994); conditions: HepG2 p53 cis-element reporter, Attagene mRNA; actives raise or lower the signal
Chain of Cellular tumor antigen p53 (Homo sapiens) (P04637 whole entry, looked up): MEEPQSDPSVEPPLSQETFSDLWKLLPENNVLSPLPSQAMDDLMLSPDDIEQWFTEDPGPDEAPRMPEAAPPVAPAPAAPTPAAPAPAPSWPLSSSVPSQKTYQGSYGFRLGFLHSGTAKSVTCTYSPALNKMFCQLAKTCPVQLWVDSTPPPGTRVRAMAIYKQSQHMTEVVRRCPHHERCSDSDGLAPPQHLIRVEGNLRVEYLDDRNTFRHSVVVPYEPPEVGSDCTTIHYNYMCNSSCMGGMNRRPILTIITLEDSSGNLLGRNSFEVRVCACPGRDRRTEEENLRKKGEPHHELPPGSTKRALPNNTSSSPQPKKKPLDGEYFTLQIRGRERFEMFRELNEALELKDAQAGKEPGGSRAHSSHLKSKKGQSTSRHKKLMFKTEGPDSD
Outline: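 HepG2, transient MRTU transfection (cis promoter elements, endogenous TFs); 24 h dosing; RNA isolation, RT-PCR, 6-FAM primer extension, HpaI digest, CE fluorescence; bidirectional fit vs DMSO.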

[14] = BSK_3C_TissueFactor: BioMAP Diversity Plus: 3C Assay for Tissue Factor Biomarker Activity (AID 2282997); conditions: BioMAP 3C HUVEC, tissue factor biomarker readout; actives raise or lower the signal
Outline: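 Dosing of human umbilical vein endothelial cells preceded a 24 h incubation. Tissue Factor was then read by ELISA, with increases and decreases both scored relative to DMSO controls.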

[15] = BSK_3C_uPAR: BioMAP Diversity Plus: 3C Assay for Urokinase-type plasminogen activator receptor (uPAR) Biomarker Activity (AID 2282998); conditions: BioMAP 3C HUVEC, uPAR biomarker ELISA; actives raise or lower the signal
Outline: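 HUVEC primary cells; 24 h post-dose; uPAR by ELISA; gain or loss of signal fitted bidirectionally vs DMSO baseline.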

[16] = BSK_3C_VCAM1: BioMAP Diversity Plus: 3C Assay for Vascular cell adhesion molecule 1 (VCAM1) Biomarker Activity (AID 2282999); conditions: BioMAP 3C HUVEC, VCAM1 ELISA, cytokine-stimulated; actives raise or lower the signal
Outline: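 Human umbilical vein endothelial cells were dosed with compound for 24 h, after which cell-surface VCAM-1 was quantified by ELISA. Bidirectional curve fitting used DMSO as negative control and activity baseline.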

[17] = BSK_4H_Eotaxin3: BioMAP Diversity Plus: 4H Assay for Eotaxin 3 Biomarker Activity (AID 2283000); conditions: primary human endothelial cells (HUVEC); actives raise or lower the signal
Outline: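 Human umbilical vein endothelial cells (BSK_4H system) dosed with test chemical; Eotaxin-3 (CCL26) measured by ELISA 24 h after dosing. Bidirectional curve fitting relative to DMSO negative control as baseline.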

[18] = molecular target: Hepatocyte nuclear factor 4-alpha (Homo sapiens) (UniProt P41235); experiment: ATG_HNF4a_TRANS: Attagene TRANS-FACTORIAL HepG2 Assay for human Hepatocyte Nuclear Factor 4 alpha (HNF4a) (AID 2282982; active = hit-call score of the fitted dose curve at least 0.9, where 1 is the maximum); conditions: HepG2 HNF4a transactivation reporter, mRNA readout
Chain of Hepatocyte nuclear factor 4-alpha (Homo sapiens) (P41235 whole entry, looked up, the tested form may be a part): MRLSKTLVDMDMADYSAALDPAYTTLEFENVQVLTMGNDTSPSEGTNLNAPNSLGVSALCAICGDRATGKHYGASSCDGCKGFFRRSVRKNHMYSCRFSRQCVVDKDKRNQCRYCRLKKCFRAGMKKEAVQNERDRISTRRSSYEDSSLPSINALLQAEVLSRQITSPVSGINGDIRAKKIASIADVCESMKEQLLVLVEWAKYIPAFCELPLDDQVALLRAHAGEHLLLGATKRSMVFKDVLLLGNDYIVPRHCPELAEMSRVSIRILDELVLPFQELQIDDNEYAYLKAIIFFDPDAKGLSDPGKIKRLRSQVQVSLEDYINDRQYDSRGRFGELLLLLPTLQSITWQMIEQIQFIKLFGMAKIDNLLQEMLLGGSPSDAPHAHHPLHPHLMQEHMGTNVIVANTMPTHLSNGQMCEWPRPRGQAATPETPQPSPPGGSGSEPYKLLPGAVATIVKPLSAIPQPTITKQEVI
Outline: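 Cells used were human HepG2, transiently carrying GAL4-UAS reporter units read out against exogenous NR-GAL4 chimeras. Reporter transcript levels after 24 h dosing were quantified by fluorescent RT-PCR and capillary electrophoresis.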

Measured: AC50

COC(=O)c1ccc2cc(C(=O)OC)ccc2c1
not listed: [14] | [15] | [16] | [17] | [18]
inactive: all other assays above

C=C[Si](OC(C)=O)(OC(C)=O)OC(C)=O
not listed: [3] | [5] | [10] | [18]
inactive: all other assays above

CCCOCCOCCOCCO
inactive: [1] | [2] | [6] | [7] | [9] | [10] | [11] | [12] | [13]

Cc1ccccc1C
not listed: [14] | [15] | [16] | [17]
inactive: all other assays above

O=C(Nc1ccccc1SSc1ccccc1NC(=O)c1ccccc1)c1ccccc1
active: [11] 29.2 µM | [14] 1.15 µM | [15] 9.54 µM | [16] 11.5 µM | [17] 20 µM
not listed: [3] | [18]
inactive: all other assays above

COc1ccc(C(Cl)=C(c2ccc(OC)cc2)c2ccc(OC)cc2)cc1
not listed: [14] | [15] | [16] | [17]
inactive: all other assays above

CCCCCC(C)O (centres undefined)
inactive: [1] | [2] | [18] | [6] | [8] | [9] | [10] | [12]

CC(C)=CCC/C(C)=C\C#N
active: [11] 26.5 µM
not listed: [3] | [9] | [10] | [14] | [15] | [16] | [17]
inactive: all other assays above

CC(C)(C)c1ccc(-c2ccc(C(C)(C)C)cc2)cc1
inactive: [1] | [2] | [4] | [6] | [7] | [8] | [9] | [11] | [12]

CC=C1CC2C=CC1C2 (centres undefined)
active: [10] 100 µM | [11] 45.9 µM
not listed: [3] | [14] | [15] | [16] | [17] | [18]
inactive: all other assays above

CC(=O)OCc1ccco1
active: [11] 45.3 µM
inactive: [1] | [18] | [4] | [6] | [7] | [9] | [10] | [12]

CCc1ccc2c(c1)C(=O)c1ccccc1C2=O
active: [11] 14.5 µM
not listed: [4] | [14] | [15] | [16] | [17] | [18]
inactive: all other assays above

OCCc1ccncc1
inactive: [1] | [18] | [3] | [6] | [7] | [8] | [9] | [10] | [11] | [12]

CCCc1ccc(OC)cc1
inactive: [1] | [18] | [4] | [6] | [7] | [9] | [10] | [11] | [12]

CCO[Si](CCCN=C=O)(OCC)OCC
not listed: [18]
inactive: all other assays above

CC1=CC[C@H]2C[C@@H]1C2(C)C
inactive: [1] | [2] | [4] | [5] | [6] | [8] | [9] | [10] | [11] | [12]

CO[Si](OC)(OC)c1ccccc1
not listed: [2] | [5]
inactive: all other assays above

N[C@H]1C(O)O[C@H](CO)[C@H](O)[C@@H]1O (some centres undefined)
inactive: [1] | [2] | [3] | [6] | [7] | [8] | [9] | [11] | [12] | [13]

CCN(Cc1cccc(S(=O)(=O)O)c1)c1ccc(C(=C2C=CC(=[N+](CC)Cc3cccc(S(=O)(=O)[O-])c3)C=C2)c2ccccc2)cc1
active: [11] 112 µM
not listed: [14] | [15] | [16] | [17]
inactive: all other assays above

Cc1ccc2c(c1)C(=O)c1ccccc1C2=O
active: [10] 6.48 µM | [11] 10.5 µM
not listed: [3] | [14] | [15] | [16] | [17]
inactive: all other assays above

[Cl][In]([Cl])[Cl]
inactive: [1] | [18] | [3] | [5] | [6] | [7] | [8] | [9] | [13]
